This is a sample that favours compounds with a hit; in the whole collection about 0.98% have one here.
RTF Ca sens act: increases calcium sensitivity of human cardiac regulated thin filaments; activation, % at 7.2 µM; AID 493008; IANBD-labeled TnC RTF fluorescence at EC20 calcium; 0% EC20 calcium, 100% full calcium; 340,000 compounds, 0.24% hits; P19429+P45379;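 active means activation above the mean over all tested compounds plus 3 SD, cut at about 30% in these data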;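 further: rise in fluorescence read as greater calcium sensitivity of cardiac thin filaments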
Keap1 Nrf2 FP: disrupts human Keap1 binding to Nrf2 peptide | Q14145 | Keap1 Kelch-Nrf2 peptide fluorescence polarization, 1536-well | inhibition, % at 9.4 µM | 340,000 compounds, 0.15% hits | AID 504523; in the data active means inhibition above about 12%;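 further: human Keap1 Kelch domain with fluorescein labeled Nrf2 9mer peptide probe; 0% = neutral control wells and 100% = peptide positive control; higher means more block of Keap1 binding to Nrf2 peptide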
LANA DNA inh: blocks KSHV LANA C-terminal domain binding to DNA | MBP-C-LANA/FAM-LBS DNA binding, fluorescence polarization | inhibition, % at 9 µM | 340,000 compounds, 0.078% hits;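 active means highest replicate inhibition at or above 60% at 9 µM, even if other replicates fall short; inactive means all replicates below 60% inhibition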;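 further: 0% = neutral control wells and 100% = 4 µM acridine orange control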
LANA-H2B inh: blocks KSHV LANA binding to histone H2A/H2B | Q9QR71 | cell-free LANA-H2A/H2B peptide, fluorescence polarization | 320,000 compounds, 0.6% hits | inhibition, % (test concentration not listed); in the data active means inhibition mostly above about 10%, no sharp cut-off; inactive means mostly below about 6.7%
Target sequence (Q9QR71 whole entry, looked up): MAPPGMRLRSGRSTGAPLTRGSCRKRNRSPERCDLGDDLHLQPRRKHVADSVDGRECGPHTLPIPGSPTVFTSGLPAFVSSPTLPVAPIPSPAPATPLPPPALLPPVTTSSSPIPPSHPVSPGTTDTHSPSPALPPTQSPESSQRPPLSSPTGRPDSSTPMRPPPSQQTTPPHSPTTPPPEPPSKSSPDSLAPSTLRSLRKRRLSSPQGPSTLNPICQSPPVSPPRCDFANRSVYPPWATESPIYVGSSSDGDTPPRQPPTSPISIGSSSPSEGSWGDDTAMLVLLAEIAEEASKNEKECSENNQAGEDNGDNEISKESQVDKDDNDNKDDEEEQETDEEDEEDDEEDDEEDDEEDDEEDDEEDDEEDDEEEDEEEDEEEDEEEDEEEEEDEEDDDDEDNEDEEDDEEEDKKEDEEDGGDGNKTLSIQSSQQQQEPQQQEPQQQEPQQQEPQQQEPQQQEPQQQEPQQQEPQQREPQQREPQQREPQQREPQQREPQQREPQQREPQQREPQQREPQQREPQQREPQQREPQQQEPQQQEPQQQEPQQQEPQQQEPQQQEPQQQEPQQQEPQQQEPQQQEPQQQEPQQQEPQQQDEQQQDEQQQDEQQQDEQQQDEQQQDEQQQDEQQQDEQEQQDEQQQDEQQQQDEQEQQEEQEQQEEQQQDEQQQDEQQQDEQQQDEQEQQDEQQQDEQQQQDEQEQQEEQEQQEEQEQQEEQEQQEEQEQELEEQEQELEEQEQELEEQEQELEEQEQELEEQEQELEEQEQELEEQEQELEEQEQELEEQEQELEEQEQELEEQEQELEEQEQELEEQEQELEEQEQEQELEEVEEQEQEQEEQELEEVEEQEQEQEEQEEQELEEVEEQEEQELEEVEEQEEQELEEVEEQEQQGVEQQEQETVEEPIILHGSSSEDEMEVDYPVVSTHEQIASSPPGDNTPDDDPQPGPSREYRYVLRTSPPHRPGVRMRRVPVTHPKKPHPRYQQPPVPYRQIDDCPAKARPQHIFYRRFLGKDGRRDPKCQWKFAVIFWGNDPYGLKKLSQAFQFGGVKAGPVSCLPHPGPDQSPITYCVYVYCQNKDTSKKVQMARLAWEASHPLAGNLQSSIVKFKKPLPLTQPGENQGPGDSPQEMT
RTF Ca sens inh: cardiac RTF calcium desensitization; inhibition, % at 7.15 µM; P19429+P45379; IANBD-labeled cardiac RTF, Ca2+ fluorescence; 340,000 compounds, 0.12% hits;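 active means inhibition above the mean inhibition of all tested compounds plus 3 SD, cut at about 17% in these data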;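 further: assay run at fixed EC70 calcium of 1.6 mM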
RTF inh confirm: cardiac RTF calcium sensitivity inhibition, confirmation. shares compounds with RTF Ca sens inh. reconstituted cardiac thin filaments, calcium sensitivity fluorescence. inhibition, % at 7.15 µM. 360 compounds, 8% hits; in the data active means inhibition above about 18%
Numbers without * were called inactive; . = no result shown.

SMILES | RTF Ca sens act | Keap1 Nrf2 FP | LANA DNA inh | LANA-H2B inh | RTF Ca sens inh | RTF inh confirm
O=C(O)CSc1cc(C(=O)c2ccccc2O)cn2c(=O)c3c4c(sc3nc12)CCCC4 | -8.3 | -0.2 | 2.0 | . | 21.9* | 4.9
CC(SC1=Nc2ccccc2C2CC=NN12)C(=O)NC1(C#N)CCCCC1 (stereo not given) | -5.1 | -4.6 | -1.6 | -4.1 | -1.7 | .
CN(C)S(=O)(=O)c1cccc(NC(=O)COC(=O)c2cc(=O)c3ccccc3o2)c1 | -1.4 | -0.8 | -0.4 | 0.7 | -1.0 | .
CC(Sc1nc(=O)cc(N)n1CCc1ccccc1)C(=O)NCc1ccccc1 (stereo not given) | -3.5 | 0.3 | -1.2 | 1.9 | 18.8* | -0.9
CCCCNC(=O)C(CC)(ONc1ccccc1C(F)(F)F)c1ccccc1OC (stereo not given) | -0.1 | -7.4 | -0.7 | -7.2 | -50.8 | .
CC(C)(CNS(C)(=O)=O)SCc1ccc(Cl)cc1 | 1.6 | -2.5 | -0.5 | -1.4 | 17.1* | -5.2
O=C(NCCCCNC(=O)C1CCCC1)C1CCCC1 | 4.0 | -6.3 | 0.4 | -2.8 | -4.7 | .
Cc1ccc(NC(=O)Cn2nnc3ccccc3c2=O)cc1C | -0.6 | 4.7 | 2.6 | -9.8 | 18.3* | -6.3
CCC(Oc1ccccc1)C(=O)Nc1nnc(S(=O)(=O)N2CCCCC2)s1 (stereo not given) | -1.6 | 1.6 | . | 3.4 | 17.6* | -4.0
CCc1ccc([C@@H]2C[C@H]3CN(Cc4ccccc4OC)C(=O)[C@]34CCCN24)cc1 | 0.9 | -0.6 | 1.3 | 0.2 | 55.3* | -4.8
CC1(C)CC(=O)C(Sc2ccccc2)=C(O)C1 | 2.3 | -2.1 | 1.9 | 4.7 | 56.3* | 1.1
Cc1ccc(CSc2nnc(SCC(=O)N/N=C/C=C/c3ccccc3[N+](=O)[O-])s2)cc1 | 7.7 | -3.7 | 2.7 | -5.2 | 21.4* | -4.9
COc1ccc(CC(=O)NCCc2ccc(Cl)cc2Cl)cc1 | 0.9 | -3.3 | 0.1 | -1.7 | 21.6* | -1.2
O=C(O)c1cc(O)c2c(c1)[C@H]([C@H]1c3cc(C(=O)O)cc(O)c3C(=O)c3c(O[C@@H]4O[C@H](CO)[C@@H](O)[C@H](O)[C@H]4O)cccc31)c1cccc(OC3O[C@H](CO)[C@@H](O)[C@H](O)[C@H]3O)c1C2=O (stereo not given in full) | -62.9 | -3.4 | 13.9 | 8.1 | 53.4* | 101.8*
O=C(Nc1ccnn1C1CCN(Cc2cccnc2)CC1)c1ccccc1Cl | -6.8 | -3.9 | -0.8 | -1.1 | 17.5* | -0.8
O=C(Nc1ccc(N2CCOCC2)c(S(=O)(=O)Nc2ccccc2Cl)c1)c1ccc(F)cc1 | -9.2 | 0.4 | -0.1 | 2.7 | 23.9* | 1.1
COc1cc(NC(=O)CSc2nc3ccccc3cc2C)c(C(=O)O)cc1OC | 4.3 | -3.6 | 0.9 | 1.8 | 1.4 | .
Cc1ccc(/C=N/NC(=O)CNC(=O)COc2ccc(Cl)cc2)o1 | -1.6 | -2.1 | -0.1 | -0.8 | 18.2* | -4.5
Cc1ccc(S(=O)(=O)Cn2nnnc2C(C(C)C)N2CCC(C(N)=O)CC2)cc1 (stereo not given) | -3.0 | 2.7 | 0.0 | 4.5 | -0.7 | .
Cc1ccc(NC(=O)CSCc2n[nH]c(=O)[nH]2)c(Br)c1 | 4.0 | -4.5 | 1.5 | 3.2 | 0.6 | .
O=[N+]([O-])c1cc2c(c(CSc3nnc(Nc4ccccc4)s3)c1)OCOC2 | -7.8 | -0.2 | -1.6 | 3.3 | -0.4 | .
CC(=O)Nc1cc(S(=O)(=O)Nc2ccccc2C)c(C)cc1C | -0.4 | 8.9 | -0.7 | -2.5 | -8.0 | .
c1ccc2c(c1)ccc1ncccc12 | -5.1 | -4.4 | -0.8 | 1.0 | 18.2* | -4.0
O=C(Cn1cc(C(F)(F)F)ccc1=O)N1CCCc2ccccc21 | -3.1 | -1.9 | -0.8 | 0.2 | 3.1 | .
Cc1cc(C)c(NC(=O)C2CC3CCC2C3)c(C)c1 (stereo not given) | 2.4 | 2.3 | 0.1 | -0.4 | -2.8 | .
SMILES | RTF Ca sens act | Keap1 Nrf2 FP | LANA DNA inh | LANA-H2B inh | RTF Ca sens inh | RTF inh confirm
CCn1c(=O)cc(SCC(=O)Nc2cccc(C)n2)c2ccccc21 | -4.0 | 1.9 | 1.4 | -3.4 | 18.2* | -3.5
CCOC(=O)C1(Cc2ccccc2)CCN(Cc2cn(CC(=O)OC)c3ccccc23)CC1 | 7.9 | -6.3 | 0.6 | -2.7 | -6.2 | .
COc1ccc(C2=NOC(C(=O)NCCCn3ccnc3)C2)cc1 (stereo not given) | 1.3 | 1.7 | -0.2 | -1.8 | 18.1* | -6.1
CC(C)(C)N(Cc1ccccc1)C(=O)CN1C(=O)c2ccccc2S1(=O)=O | 5.3 | -2.0 | -0.9 | 3.3 | 2.7 | .
O=C(CSC1=NCCS1)NC(c1ccccc1)c1ccccc1 | 13.3 | -9.2 | 2.4 | 4.0 | 2.3 | .
CCn1cc(C(=O)OCC(=O)c2cc(C)n(-c3ccccc3)c2C)c(=O)c2ccc(C)nc21 | -1.1 | -0.6 | 0.6 | 1.6 | 4.3 | .
Cc1cc(C)n(Cc2ccc(C(=O)N/N=C/c3ccc(-c4ccc([N+](=O)[O-])cc4)o3)o2)n1 | -25.0 | 4.3 | 1.7 | -0.8 | 29.4* | 6.2
Cc1nn(Cc2ccccc2)c(Cl)c1/C=N/NC(=O)c1cccnc1 | -3.9 | 2.6 | 0.0 | 1.9 | 4.4 | .
COc1cccc(-n2c(SCc3cc(=O)oc4cc(O)c(O)cc34)nc3ccccc3c2=O)c1 | -19.8 | 0.9 | 2.5 | 6.0 | 17.0* | -2.4
O=C1c2ccccc2C(=O)N1CCCc1nc2ccccc2c(=O)n1-c1cccnc1 | . | . | . | 0.7 | . | .
O=[N+]([O-])c1ccc(Nc2ccccc2)c2nonc12 | -5.7 | -12.8 | -2.2 | 1.2 | 2.0 | .
CN1C(=O)C(N=Nc2ccccc2C(=O)O)N(C)C1=S (stereo not given) | 1.9 | -6.4 | -3.6 | -10.3 | -0.2 | .
Cc1ccc2[nH]c(C(=O)N3CCN(C=O)CC3)cc2c1 | -2.7 | -1.5 | 2.3 | 12.7 | -2.8 | .
COc1cccc(C(c2cccc(OC)c2)c2ccccc2C(=O)O)c1 | 1.0 | -2.5 | 1.1 | . | 3.3 | .
O=C(CSc1nnc(-c2ccccc2O)o1)N1CCOCC1 | 5.9 | -6.7 | 1.4 | . | -2.6 | .
Cc1nnc(C)n1N | -0.6 | -6.3 | 0.5 | -0.6 | 18.1* | -3.8
O=C(O)c1cc(O)c2c(c1)[C@@H]([C@H]1c3cc(C(=O)O)cc(O)c3C(=O)c3c(O[C@@H]4O[C@H](CO)[C@@H](O)[C@H](O)[C@H]4O)cccc31)c1cccc(OC3O[C@H](CO)[C@@H](O)[C@H](O)[C@H]3O)c1C2=O (stereo not given in full) | -39.3 | -2.4 | 9.2 | 19.5* | 59.3* | 112.1*
COc1cc2c(ccc3cc(OC)c(OC)c(O)c32)cc1O | -26.5 | 4.2 | 19.5 | -1.4 | 26.3* | 9.9
CC(C)(C)C(=O)NC(n1cnc2c(N3CCOCC3)ncnc21)C(Cl)(Cl)Cl (stereo not given) | 1.0 | 1.5 | 1.2 | -8.2 | 19.1* | -8.8
Cc1ccc2c(CC(=O)NC3CCS(=O)(=O)C3)coc2c1C (stereo not given) | -0.6 | -7.0 | 1.5 | -5.8 | -0.8 | .
CCOC(=O)C1(CC2CC2)CCN(Cc2cn(C)c3ccccc23)CC1 | 0.5 | -0.5 | 2.0 | -3.3 | 17.0* | -7.1
CC(=O)Nc1ccc(S(=O)(=O)NCC(=O)OCC(=O)N2CCc3ccccc32)cc1 | 15.0 | -4.1 | 0.5 | 11.4* | -9.0 | .

Bioassay records (PubChem BioAssay)
